High-throughput results: PubChem, National Center for Advancing Translational Sciences (NCATS)
A selection: hits, their analogues and other compounds. The true share with any hit is near 7.5%.
FBPA Giardia inh: blocks Giardia fructose-bisphosphate aldolase activity; purified Giardia FBPA; AID 2451; A8B2U2; Potency, µM (doses to about 59.6 µM), for inactives: at the highest dose activity, negative = inhibition, usual class: inhibitors; actives 0.71% (n = 290,000); note: potency is the fitted concentration of half-maximal effect; nearly all actives have a fitted effect of over 55% in size
Target sequence (A8B2U2 whole entry, looked up): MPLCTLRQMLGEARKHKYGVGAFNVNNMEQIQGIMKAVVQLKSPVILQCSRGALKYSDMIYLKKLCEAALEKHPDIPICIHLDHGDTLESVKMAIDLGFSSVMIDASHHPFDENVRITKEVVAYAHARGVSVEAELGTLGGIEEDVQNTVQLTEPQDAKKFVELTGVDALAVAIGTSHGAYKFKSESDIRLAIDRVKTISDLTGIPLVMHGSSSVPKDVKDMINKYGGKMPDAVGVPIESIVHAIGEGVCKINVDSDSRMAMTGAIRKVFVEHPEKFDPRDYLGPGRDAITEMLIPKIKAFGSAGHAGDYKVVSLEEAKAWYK
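40 nM FBPA preincubated 10 min at RT with compound (up to 57.5 uM final), then substrate plus GAPDH/TPI/NAD/arsenate coupling and diaphorase/resazurin added. Fluorescence read after 20 min at RT, 525/598 nm.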
HCV inhibitor: blocks hepatitis C virus; Huh7.5.1 HCVcc-Cre infection, luciferase reporter, 44 h; actives 3.4% (n = 340,000); Potency, µM (doses to about 41.8 µM), without a hit: at the highest dose activity change, negative = inhibition, usual class: inhibitors; note: potency is the fitted concentration of half-maximal effect
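Infectious HCVcc-Cre (~0.5 moi) was added to cells just after compound, with cells seeded 4 h earlier at 1,000 per well. Luciferase activity after 44 h culture reported infection; substrate was incubated 15 min at room temperature before reading.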
VACV mCherry inh: inhibitors of vaccinia virus infection (mCherry reporter signal) | Potency, µM (series often up to 36.5 µM), for the others: top-dose activity change, negative = inhibition, most hits filed as inhibitors | actives 0.63% (n = 310,000) | Vaccinia virus mCherry reporter infection, fluorescence; calls by dose curve; tested in A549 cells; note: potency is the fitted concentration of half-maximal effect; nearly all actives have a fitted effect of over 35% in size
HCMV antiviral: human cytomegalovirus inhibition; HFF cells, HCMV-luciferase reporter, 72 h; active compounds read low; actives 4.5% (n = 410,000); activity change, negative = inhibition, % at 57.5 µM; AID 1259415; in the data active = activity change below about -60%; inconclusive = no clear call, values can overlap the other calls; inactive = above about -39%
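Luciferase read-out from HCMV-luciferase-infected HFFs (MOI 1 PFU/cell) 72 h post infection at 37C; compounds added after 16 h cell attachment; activity normalized between buffer-only basal and Salinomycin (10uM) inhibitor controls.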
VACV Venus inh: vaccinia inhibition (Venus reporter) | Vaccinia virus Venus reporter expression, fluorescence | Potency, µM (highest dose often 36.5 µM), inactives show at the highest dose activity change, negative = inhibition, actives largely listed as inhibitors | actives 0.46% (n = 330,000) | AID 720580; calls by dose curve; tested in A549 cells; note: potency is the fitted concentration of half-maximal effect; nearly all actives have a fitted effect of over 30% in size
FMDV inh: blocks foot and mouth disease virus; actives 1.2% (n = 410,000); FMDV antiviral cell-based qHTS; Potency, µM (titrated, usually from 57.9 µM), for inactives: at the top dose activity change, negative = inhibition, usual class: inhibitors; calls by dose curve; tested in HEK293T cells; note: read-out not given here; potency is the fitted concentration of half-maximal effect; nearly all actives have a fitted effect of over 45% in size
* = called active by the depositor; i = inactive; ? = inconclusive; . = no result given; + = active, no number; ! = a repeat was not active. Unless noted, calls come from the whole dose curve; as a rule, active = well fitted curve in the direction sought with a large enough effect; inconclusive = small, poorly fitted or top-dose-only effect, or another doubt; inactive = no such curve, though single readings can be large; an effect the other way counts as inactive or inconclusive. % is set by controls: 0 for no effect and ±100 for the full control effect.

SMILES	FBPA Giardia inh	HCV inhibitor	VACV mCherry inh	HCMV antiviral	VACV Venus inh	FMDV inh
CCc1ccccc1Nc1cc(C(=O)NCCc2ccccc2)c2ccccc2n1	.	.	6%	7	1%	-10%
O=C(Cc1ccc2c(c1)OCO2)NN=Cc1ccc([N+](=O)[O-])o1	.	10µM*	?	-39	?	-19%
COC(=O)c1sc(NC(=O)/C=C/c2ccc(C)cc2)nc1C	0%	13%	-12%	-12	0%	18%
Cc1cc(C)nc(SCc2nnc(SCC(=O)Nc3ccc(C)c(C)c3)n2Cc2ccco2)n1	16%	25µM*	?	33	-18%	-1%
CCCCCCCCCCCCCCCC[n+]1cccc2ccccc21	3%	4.5µM*	10µM*	-98*	10µM*	?
Cc1ccc(NCC(=O)N/N=C\c2ccc[nH]2)cc1	-15%	14µM*	?	-29	-18%	21%
COC(=O)[C@H]1[C@H](CO)[C@H]2Cn3c(ccc(Br)c3=O)[C@H]2N1Cc1ccc2c(c1)OCO2	.	.	.	10	.	.
COc1cccc(S(=O)(=O)NCc2ccc(C(=O)Nc3cccc(Cl)c3)cc2)c1	-7%	10µM*	.	-12	?	25µM*
Cc1ccc(C(=O)NC(=S)N2CCCCCC2)cc1	.	-1%	.	-36	.	19%
O=C(Cc1ccccc1)Nc1cccc(N2C(=O)C=CC2=O)c1	-15%	?	i	-17	-11%	?
Cc1cc2c(n1-c1ccc(C(=O)NCc3cccc(Br)c3)cc1)CCC(C)C2 (centres undefined)	.	.	-26%	?	-20%	19%
CN(C(=O)c1ccc(NC(=O)Cc2ccc(NC(=O)C3CCN(C(=O)CCc4ccccc4)CC3)cc2)cc1)C1CCCC1	.	2%	i	-13	-9%	?
Cc1cc(NC(=O)c2ccc([N+](=O)[O-])o2)ccc1NC(=O)c1ccco1	9%	?	.	-85*	.	-7%
O=C(CNc1cccc2ccccc12)N/N=C/c1ccc([N+](=O)[O-])cc1	-3%	11%	-19%	7	-11%	-9%
CCOC(=O)c1c(NC(=O)COC(=O)c2cccnc2OCC)sc(C(=O)N(CC)CC)c1C	.	?	i	21	-15%	16µM*
Cc1c(C(=O)Nc2ccccc2Cl)oc2ccc(S(=O)(=O)N3CCCCC3)cc12	.	.	?	0	?	8%
Cc1ccsc1C(=O)N1CCN(C(=O)c2ccco2)CC1	.	13%	.	-7	.	-12%
COc1cc(C(=O)NC(c2ccccc2Cl)c2cc(Cl)c3cccnc3c2O)cc(OC)c1OC (centres undefined)	.	.	11µM*	-79*	-21%	-11%
O=C(O)c1ccc(NC2=C/C(=N/S(=O)(=O)c3ccccc3)c3ccccc3C2=O)cc1	?	6.3µM*	?	-101*	?	11µM*
C=C1C(=O)C=C2CN(C(=O)c3ccccc3)[C@@](Cc3ccc(F)cc3)(C(=O)OC)[C@@H]12	0%	?	?	.	8.9µM*	3.2µM*
CC(C)NC(=O)c1ccc(-n2c(-c3ccccc3)cc3c2CCCC3)cc1	.	.	-10%	-68*	-19%	-13%
Cc1cc(Cl)c(S(=O)(=O)NCC2CCCO2)cc1OCC(=O)NC1CCCCC1 (centres undefined)	3%	12%	.	-93*	.	3%
CCCC(=O)C1=C(c2ccc(C)cc2)N(C(=O)CCC)n2cnnc2S1	.	.	?	-95*	?	-21%
CCCCCCOc1ccc(CC(=O)O)cc1	.	.	-8%	.	-8%	.
CC1CCCN(c2c([N+](=O)[O-])cc(C(=O)O)cc2[N+](=O)[O-])C1 (centres undefined)	?	-2%	i	-101*	-7%	-5%
SMILES	FBPA Giardia inh	HCV inhibitor	VACV mCherry inh	HCMV antiviral	VACV Venus inh	FMDV inh
CC(C)C/C=C1\CCc2c([nH]c3ccccc23)C1=O	-17%	-15%	-17%	42	-22%	22%
Cc1ccc(NC(=O)c2ccc(NCCN)c([N+](=O)[O-])c2)cc1Cl	8%	14µM*	-13%	-82*	-12%	12%
C=CCN(c1ccccc1)S(=O)(=O)c1cccc(C(=O)Nc2nnc(SCC)s2)c1	27%	-6%	-13%	-62*	-14%	-20%
c1ccc(CCn2nnnc2C(c2cccnc2)N2CCN(c3ccccc3)CC2)cc1 (centres undefined)	23%	12%	-15%	-64*	-9%	.
COc1ccc(CCN(C)C(=O)c2cccc(S(=O)(=O)N3CCN(c4ccc(F)cc4)CC3)c2)cc1OC	.	2.8µM*	.	?	.	?
Cc1ccc(N2C(=O)C3CCC(C)(C2=O)C3(C)C)cc1 (centres undefined)	5%	-2%	-24%	22	-11%	5%
CN(Cc1ccccc1)C(=O)COC(=O)Cn1cnc2ccccc21	-10%	17%	i	31	-8%	-14%
Cc1ccc(C(=O)NC2CCc3ccccc3C2=O)cc1 (centres undefined)	-8%	-9%	-6%	75	-14%	35%
Cc1ncc(N=Nc2ccccc2)c(-c2ccccc2)n1	5%	10µM*	.	-4	-3%	-25%
CCC(=O)C1=C(c2ccc(C)cc2)N(C(=O)CC)n2c(nnc2C2CCCCC2)S1	.	.	?	12	-27%	-15%
Cc1c(CCO)sc[n+]1CCc1ccccc1	.	.	-19%	.	-18%	.
COc1ccc(NC(=O)c2cccc(N3C(=O)C4C5C=CC(C5)C4C3=O)c2)cc1Cl (centres undefined)	.	10µM*	-10%	13	-7%	?
O=C1CCCc2cc(S(=O)(=O)N3CCCC(C(=O)Nc4ccc(F)c(Cl)c4)C3)ccc2N1 (centres undefined)	.	.	-7%	-40	0%	32µM*
C[C@@H]1NC(=O)[C@H](CCCN=C(N)N)NC(=O)c2cc([N+](=O)[O-])cc(I)c2NCCC[C@@H](C(N)=O)NC1=O	-7%	7.9µM*	i	-5	-7%	-16%
O=C(NNS(=O)(=O)c1ccccc1Cl)c1nn(-c2ccc(F)cc2)ccc1=O	-5%	23%	-14%	13	-18%	-25%
CN(C)C=C1C(=O)N(C2CCCCC2)C(=O)N(C2CCCCC2)C1=O	1%	13%	.	33	?	18µM*
CCOC(=O)c1cc(CC)sc1NC(=O)c1cc(OCC)c(OCC)c(OCC)c1	.	2.8µM*	.	-1	.	21%
COC(=O)[C@H](Cc1ccccc1)NC(=O)C1CCN(C(=O)[C@H](C)NS(=O)(=O)c2ccc(C)cc2)CC1	.	20%	.	-26	.	8%
CCn1cc(/C=C/C(=O)Nc2ccc(C)cc2Br)cn1	-1%	?	-17%	-35	-6%	9%
O=C(CNC(=O)C(c1ccccc1)c1ccccc1)OCC(=O)c1cccc2ccccc12	.	.	-10%	.	-17%	.
Cc1ccc(-n2ncc3c(NCc4cccnc4)ncnc32)c(C)c1	-4%	10µM*!	-12%	?	-17%	?
